Records with an inconclusive call do not appear. Calls of active or inactive are those of the source. Unless noted, calls follow the shape of the full dose curve.
Key:
[1] = p53 small molecule agonists, cell-based qHTS assay with human liver microsomes (AID 1963577)
How it was run: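 p53RE-bla cells, 4,000/well, compound added after 5 h, with human liver microsomes 0.5 mg/mL and NADPH 0.5 mg/mL final; 16 h at 37 C, then LiveBLAzer 2 h RT, fluorescence.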

[2] = p53 small molecule agonists, cell-based qHTS assay with rat liver microsomes (AID 1963578)
How it was run: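 p53RE-bla cells, 4,000/well, pre-incubated 5 h, then given compounds plus rat liver microsomes (0.5 mg/mL final) and NADPH (0.5 mg/mL final). Incubation 16 h at 37 C; beta-lactamase reporter read by LiveBLAzer fluorescence after 2 h at room temperature.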

[3] = p53 small molecule agonists, cell-based qHTS assay with human liver microsomes: qHTS cell viability counter screen (AID 1963579); also: nearly all actives have a fitted effect of over 45% in size
How it was run: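 p53RE-bla cells, 4,000/well, dosed 5 hours after plating, with human liver microsomes (0.5 mg/mL final) plus NADPH (0.5 mg/mL final), 16 hours at 37 C. Viability read as CellTiter-Glo luminescence after 30 min at room temperature.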

[4] = p53 small molecule agonists, cell-based qHTS assay with rat liver microsomes: qHTS cell viability counter screen (AID 1963580); also: nearly all actives have a fitted effect of over 45% in size
How it was run: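 Cytotoxicity counter screen: intracellular ATP read by CellTiter-Glo luminescence in the p53 reporter wells. HCT-116 p53RE-bla cells were treated for 16 h at 37 C alongside rat liver microsomes and NADPH, each 0.5 mg/mL final.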

[5] = p53 small molecule agonists, cell-based qHTS assay: qHTS cell viability counter screen (AID 1963581); also: nearly all actives have a fitted effect of over 45% in size
How it was run: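 ATP content measured by luminescence in HCT-116 p53RE-bla cells treated 16 h at 37 C, same wells as the reporter screen.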

[6] = p53 small molecule agonists, cell-based qHTS assay (AID 1963582; active = well fitted activation curve with a large enough effect in the signal ratio in the repeat runs, not every such curve was filed as active; the % refers to the signal ratio)
How it was run: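 16 h compound exposure (37 C) of p53 response element–bla cells, preceded by 5 h recovery at 37 C/5% CO2; read-out via LiveBLAzer B/G FRET substrate, 2 h RT, fluorescence intensity.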

[7] = molecular target: 5-hydroxytryptamine receptor 2A (Homo sapiens) (UniProt P28223); assay: 5-hydroxytryptamine receptor 2A (HTR2A) small molecule antagonists, cell-based qHTS assay (AID 1963586); also: nearly all actives have a fitted effect of over 45% in size
How it was run: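 CHO cells stably expressing human HTR2A were plated for 18 h at 37 C, then loaded with calcium dye for 1 h. Compounds were preincubated 5 min at room temperature before DOI (4 nM solution) was added. Kinetic fluorescence was read for 3 min.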

[8] = molecular target: 5-hydroxytryptamine receptor 2A (Homo sapiens) (UniProt P28223); assay: 5-hydroxytryptamine receptor 2A (HTR2A) small molecule agonists, cell-based qHTS assay (AID 1963587); also: nearly all actives have a fitted effect of over 30% in size
How it was run: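 Kinetic calcium-flux fluorescence (2 min, 1 sec intervals) after compound addition in agonist mode. HTR2A-CHO cells were cultured 18 h, then dye-loaded 1 h at 37 C.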

[9] = molecular target: Muscarinic acetylcholine receptor M1 (Homo sapiens) (UniProt P11229); assay: Cholinergic receptor muscarinic 1 (CHRM1) small molecule antagonists, cell-based qHTS assay (AID 1963588); also: nearly all actives have a fitted effect of over 40% in size
How it was run: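 Compounds were tested at 15 concentrations in three independent runs. Dye-loaded CHRM1-CHO cells were exposed 5 min at room temperature before stimulation by acetylcholine added at 50nM. Intracellular calcium was read kinetically on FDSS for 3 min.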

[10] = molecular target: Muscarinic acetylcholine receptor M1 (Homo sapiens) (UniProt P11229); assay: Cholinergic receptor muscarinic 1 (CHRM1) small molecule agonists, cell-based qHTS assay (AID 1963589); also: nearly all actives have a fitted effect of over 35% in size
How it was run: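 Homogeneous fluorescence calcium flux, agonist mode. Human M1-expressing CHO cells; compound dosed at 15 concentrations, three independent runs; signal sampled every 1 sec.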

[11] = molecular target: Gonadotropin-releasing hormone receptor (Homo sapiens) (UniProt P30968); assay: Human gonadotropin-releasing hormone receptor (GnRHR) small molecule agonists, calcium flux assay in GnRHR-HEK293 cells (AID 1920063); also: nearly all actives have a fitted effect of over 35% in size
How it was run: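 Compounds dissolved in DMSO are pin-transferred onto dye-loaded GnRHR-HEK293 cells, which were seeded 18 h before at 37 C/5% CO2. Calcium signal is read as fluorescence intensity at 1 s intervals for 3 min.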

[12] = molecular target: KiSS-1 receptor (Homo sapiens) (UniProt Q969F8); assay: Human kisspeptin (KISS1R) small molecule agonists, calcium flux assay in KISS1R-HEK293 cells (AID 1920064; active = well fitted activation curve with a large enough effect in the repeat runs)
How it was run: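 Cell line: HEK293, stable human KISS1R. Dye loading 1 h at 37 C after 18 h culture. Read: kinetic fluorescence, 480/540 nm, 3 min at 1 s intervals.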

[13] = cAMP Responsive Elements (CRE) small molecule agonists, cell-based qHTS assay (AID 1963590)
How it was run: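 HEK 293T cells stably bearing CRE-bla were plated at 2,000 cells per well and rested 18 h. Compounds, positive controls or DMSO were added for 3 h at 37 C. LiveBLAzer B/G substrate was then loaded for 2 h at room temperature.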

[14] = molecular target: Beta-2 adrenergic receptor (Homo sapiens) (UniProt P07550); assay: Adrenergic beta2 receptor (ADRB2) small molecule antagonists, cell-based qHTS assay (AID 1963592); also: series mostly up to about 92 µM; nearly all actives have a fitted effect of over 50% in size
How it was run: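 Assay format: CHO-ADRB2 cells, 18-20hr seeding at 37C/5% CO2, then compound plus 1nM isoproterenol agonist mix for 0.5hr RT. Homogeneous time-resolved fluorescence cAMP detection after 1hr, expressed as 665/615 nm ratio.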

[15] = molecular target: Beta-2 adrenergic receptor (Homo sapiens) (UniProt P07550); assay: Adrenergic beta2 receptor (ADRB2) small molecule agonists, cell-based qHTS assay (AID 1963593);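 also: CHO cells stably overexpressing human ADRB2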
How it was run: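 CHO cells stably over-expressing ADRB2 were plated overnight at 37C, then dosed with compounds plus a stimulation mix containing 100uM IBMX and 25uM Ro-20-1724 for 0.5hr at room temperature. cAMP was measured by HTRF competition, 1hr.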

[16] = molecular target: D(2) dopamine receptor (Homo sapiens) (UniProt P14416); assay: Dopamine D2 receptor (DRD2) small molecule agonists, cell-based qHTS assay (AID 1963594); also: nearly all actives have a fitted effect of over 35% in size
How it was run: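 cAMP accumulation in DRD2-HEK293 cells measured by HTRF after 1 h detection; compounds added 10 min before NKH477 (200nM […]) forskolin-analogue stimulation, 30 min at room temperature, with Ro20-1724 present at 0.1 mM final.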

[17] = molecular target: D(2) dopamine receptor (Homo sapiens) (UniProt P14416); assay: Dopamine D2 receptor (DRD2) small molecule antagonists, cell-based qHTS assay (AID 1963595; active = well fitted inhibition curve with a large enough effect in the signal ratio in the repeat runs, with a control signal flat; the % refers to the signal ratio)
How it was run: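 HEK293 cells stably expressing DRD2 were preincubated with 0.1 mM Ro20-1724, then with compound for 10 min at room temperature. Cells were stimulated with 200 nM NKH477 plus 12 nM quinpirole for 30 min, and cAMP was read by HTRF.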

[18] = cAMP Responsive Elements (CRE) small molecule antagonists, cell-based qHTS assay (AID 1963591; active = well fitted inhibition curve with a large enough effect in the signal ratio in the repeat runs, not every such curve was filed as active; the % refers to the signal ratio)
How it was run: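 First, CRE-bla HEK293T cells settled 18 h at 37 C. Next, compound and 0.25 uM final NKH477 were applied for 3 h. Last, LiveBLAzer B/G substrate was loaded for 2 h at room temperature.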

[19] = G protein-coupled receptor (GPCR) small molecule agonists, calcium flux assay: HEK293 wild type cell line counter screen (AID 1920065)
How it was run: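 Tox21 10K compounds, 15 concentrations each in triplicate, pin-transferred in DMSO onto dye-loaded cells; kinetic read at 480/540 nm for 3 min, 1 s intervals.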

Measured: Potency

KiSS-1 receptor (Homo sapiens), sequence (Q969F8 whole entry, looked up): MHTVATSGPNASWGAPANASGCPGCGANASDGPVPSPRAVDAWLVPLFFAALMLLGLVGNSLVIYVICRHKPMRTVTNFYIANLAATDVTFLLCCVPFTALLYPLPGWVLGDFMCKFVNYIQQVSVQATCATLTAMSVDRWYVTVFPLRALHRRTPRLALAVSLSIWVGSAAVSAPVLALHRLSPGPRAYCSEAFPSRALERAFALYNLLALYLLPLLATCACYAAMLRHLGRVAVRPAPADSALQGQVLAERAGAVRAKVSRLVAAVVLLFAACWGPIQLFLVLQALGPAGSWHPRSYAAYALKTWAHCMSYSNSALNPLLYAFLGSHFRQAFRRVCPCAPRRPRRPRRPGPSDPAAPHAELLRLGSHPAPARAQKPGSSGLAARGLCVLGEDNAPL
D(2) dopamine receptor (Homo sapiens), sequence (P14416 whole entry, looked up): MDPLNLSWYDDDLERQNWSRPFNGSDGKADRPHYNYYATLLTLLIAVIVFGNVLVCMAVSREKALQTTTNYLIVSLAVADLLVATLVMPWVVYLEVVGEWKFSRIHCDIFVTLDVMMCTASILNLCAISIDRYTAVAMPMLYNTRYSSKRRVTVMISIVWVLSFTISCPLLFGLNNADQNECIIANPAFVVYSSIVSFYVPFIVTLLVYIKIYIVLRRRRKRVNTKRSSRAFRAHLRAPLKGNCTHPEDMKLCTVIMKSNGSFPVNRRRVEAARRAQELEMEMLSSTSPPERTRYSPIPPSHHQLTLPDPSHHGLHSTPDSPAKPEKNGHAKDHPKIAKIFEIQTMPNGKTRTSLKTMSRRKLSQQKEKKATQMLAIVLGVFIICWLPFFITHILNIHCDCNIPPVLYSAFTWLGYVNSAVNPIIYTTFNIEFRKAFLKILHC
Gonadotropin-releasing hormone receptor (Homo sapiens), sequence (P30968 whole entry, looked up): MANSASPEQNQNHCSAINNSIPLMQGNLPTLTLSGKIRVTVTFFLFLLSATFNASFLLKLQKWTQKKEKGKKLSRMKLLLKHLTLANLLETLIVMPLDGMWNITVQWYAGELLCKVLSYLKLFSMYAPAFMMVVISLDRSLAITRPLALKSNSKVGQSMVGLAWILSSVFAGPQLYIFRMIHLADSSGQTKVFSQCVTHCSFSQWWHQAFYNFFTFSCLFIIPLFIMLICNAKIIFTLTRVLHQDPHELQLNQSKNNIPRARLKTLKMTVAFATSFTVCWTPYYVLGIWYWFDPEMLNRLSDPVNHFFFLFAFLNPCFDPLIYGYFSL
Beta-2 adrenergic receptor (Homo sapiens), sequence (P07550 whole entry, looked up): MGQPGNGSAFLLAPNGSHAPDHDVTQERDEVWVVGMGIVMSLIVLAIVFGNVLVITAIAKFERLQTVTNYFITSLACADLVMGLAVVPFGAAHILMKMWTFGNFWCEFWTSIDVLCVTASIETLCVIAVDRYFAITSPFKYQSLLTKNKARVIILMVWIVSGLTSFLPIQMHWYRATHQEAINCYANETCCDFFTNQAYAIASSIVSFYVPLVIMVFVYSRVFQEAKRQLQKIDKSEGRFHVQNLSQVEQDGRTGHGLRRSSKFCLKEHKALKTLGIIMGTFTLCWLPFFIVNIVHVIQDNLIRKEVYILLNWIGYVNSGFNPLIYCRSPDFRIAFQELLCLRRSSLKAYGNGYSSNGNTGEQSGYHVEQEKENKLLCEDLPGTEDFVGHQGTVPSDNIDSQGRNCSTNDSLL
Muscarinic acetylcholine receptor M1 (Homo sapiens), sequence (P11229 whole entry, looked up): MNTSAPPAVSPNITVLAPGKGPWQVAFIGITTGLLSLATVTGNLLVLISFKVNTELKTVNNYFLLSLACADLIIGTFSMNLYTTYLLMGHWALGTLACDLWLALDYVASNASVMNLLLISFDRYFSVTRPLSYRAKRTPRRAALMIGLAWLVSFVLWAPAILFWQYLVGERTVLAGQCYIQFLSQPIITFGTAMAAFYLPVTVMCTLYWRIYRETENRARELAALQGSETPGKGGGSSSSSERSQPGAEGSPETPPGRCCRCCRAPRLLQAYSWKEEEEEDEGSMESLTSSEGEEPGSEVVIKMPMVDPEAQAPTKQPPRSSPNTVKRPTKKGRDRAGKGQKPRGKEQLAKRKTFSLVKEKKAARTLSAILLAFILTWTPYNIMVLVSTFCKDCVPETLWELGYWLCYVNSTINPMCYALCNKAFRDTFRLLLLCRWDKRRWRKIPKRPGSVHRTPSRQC
5-hydroxytryptamine receptor 2A (Homo sapiens), sequence (P28223 whole entry, looked up): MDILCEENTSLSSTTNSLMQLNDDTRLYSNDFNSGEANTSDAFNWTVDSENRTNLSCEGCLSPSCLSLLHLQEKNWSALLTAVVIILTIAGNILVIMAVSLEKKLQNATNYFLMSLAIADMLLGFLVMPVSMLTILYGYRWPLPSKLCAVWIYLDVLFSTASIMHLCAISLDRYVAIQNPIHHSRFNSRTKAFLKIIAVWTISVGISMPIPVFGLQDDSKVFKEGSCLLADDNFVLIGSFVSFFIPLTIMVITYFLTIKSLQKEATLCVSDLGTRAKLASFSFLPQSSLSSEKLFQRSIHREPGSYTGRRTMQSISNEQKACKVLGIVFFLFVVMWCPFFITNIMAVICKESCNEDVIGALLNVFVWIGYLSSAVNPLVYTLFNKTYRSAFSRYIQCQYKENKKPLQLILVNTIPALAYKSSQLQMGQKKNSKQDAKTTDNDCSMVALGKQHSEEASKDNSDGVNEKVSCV

CN(C)CCCCCCN(C)C
inactive: [1] | [2] | [3] | [4] | [5] | [6]

O=C(O)/C=C\C(=O)O
inactive: [1] | [2] | [4] | [5] | [6]

CSCC[C@H](NC(=O)[C@H](Cc1c[nH]c2ccccc12)NC(=O)CCNC(=O)OC(C)(C)C)C(=O)N[C@@H](CC(=O)O)C(=O)N[C@@H](Cc1ccccc1)C(N)=O
inactive: [7] | [8] | [9] | [10]

O=C1Nc2ccc(Cl)cc2C(c2ccccc2)=NC1O (centres undefined)
inactive: [11] | [12] | [5] | [6] | [7] | [8] | [9] | [10] | [13] | [14] | [15] | [16] | [17]

CCCCCCCCCCCCCCC(Br)C(=O)O (centres undefined)
inactive: [11] | [12] | [3] | [4] | [5] | [7] | [8] | [9] | [13] | [14] | [15] | [16] | [17]

CC(=O)c1cc2c(cc1C)C(C)(C)C(C)CC2(C)C (centres undefined)
inactive: [11] | [1] | [2] | [3] | [4] | [5] | [6] | [7] | [8] | [10] | [18] | [14] | [16] | [17]

CCOP(=S)(OCC)SCCS(=O)(=O)CC
inactive: [12] | [19] | [3] | [4] | [5] | [6] | [8] | [9] | [10] | [13] | [18] | [14] | [15] | [16] | [17]

COCCOCCO
inactive: [11] | [12] | [19] | [8] | [9] | [13] | [18] | [14]

CC(C)(C)c1ccc(O)cc1
inactive: [7] | [8] | [9] | [10] | [14] | [15] | [16] | [17]

Cc1ccc(O)cc1C
inactive: [7] | [8] | [9] | [10] | [14] | [16] | [17]

Oc1c(Cl)cc(Cl)cc1Cl
inactive: [7] | [8] | [9] | [10] | [14] | [17]

O=C(O)/C=C/C(=O)O
inactive: [1] | [2] | [3] | [4] | [5]

Source: PubChem BioAssay (Tox21)
